Bioassay records (PubChem BioAssay)
FEN1 inh – inhibitors of human flap endonuclease 1 | Recombinant FEN1 flap cleavage, fluorescence, 15 min | P39748 | 0.35% of 390,000 active | Potency, µM (doses to about 114 µM), inactives show at the highest dose activity change, negative = inhibition, hits mostly inhibitors | AID 588795; note: potency is the fitted concentration of half-maximal effect; nearly all actives have a fitted effect of over 65% in size
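Potency values derive from four-parameter Hill fits of normalized qHTS data. The reaction used 10 nM FEN1 preincubated 15 min at room temperature with compound, then 50 nM DNA substrate, read at 0 and 15 min.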
APE1 inh – blocks human APE1 abasic DNA cleavage | Potency, µM (titrated, usually from 65.8 µM), without a hit: at the top dose activity change, negative = inhibition, usual class: inhibitors | 0.35% of 350,000 active | AID 2517 | recombinant APE1, TAMRA/BHQ-2 abasic DNA cleavage fluorescence | P27695;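 note: potency is the fitted concentration of half-maximal effect; plate controls were vehicle for no effect and reference inhibitor for full effect; nearly all actives have a fitted effect of over 55% in size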
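Enzyme (0.75 nM final) and test compound are incubated 15 min at room temperature before adding 50 nM quenched THF abasic-site duplex. Cleavage dequenches TAMRA, followed at 525/598 nm over three reads one minute apart.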
BLM inh – blocks DNA unwinding by human BLM helicase | P54132 | recombinant BLM DNA unwinding, fluorescence dequenching | Potency, µM (series often up to 56.1 µM), for inactives: at the highest dose activity change, negative = inhibition, most hits filed as inhibitors | 0.2% of 350,000 active;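 note: potency is the fitted concentration of half-maximal effect; plate controls were vehicle for no effect and no enzyme for full effect; nearly all actives have a fitted effect of over 35% in size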
PI5P4K alpha inh – inhibitors of human PI5P4K alpha; P48426; PI5P4Kalpha enzyme, ADP-Glo luminescence, 60 min; active compounds read low; max response, %; 1.2% of 330,000 active; AID 652105; active = max response of -50% or lower; inconclusive = between -30% and -50%; inactive = -30% or higher; note: value at the top dose of about 77 µM
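Single end-point luminescence (ADP-Glo) quantified ADP from PI5P4Kalpha turnover; ATP 5 microM final, 1 h at RT, 0.1% CHAPS and 0.28 mM EGTA in HEPES pH 7.4.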
RECQ1 inh – inhibitors of human RECQ1 DNA helicase. 0.54% of 240,000 active. Potency, µM (highest dose often 57.3 µM), inactives show at the highest dose activity, negative = inhibition, most hits filed as inhibitors. RECQ1 DNA unwinding, red fluorescence kinetic read. AID 2549;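 note: potency is the fitted concentration of half-maximal effect; plate controls were vehicle for no effect and no enzyme for full effect; nearly all actives have a fitted effect of over 30% in size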
Target sequence (P46063 whole entry, looked up): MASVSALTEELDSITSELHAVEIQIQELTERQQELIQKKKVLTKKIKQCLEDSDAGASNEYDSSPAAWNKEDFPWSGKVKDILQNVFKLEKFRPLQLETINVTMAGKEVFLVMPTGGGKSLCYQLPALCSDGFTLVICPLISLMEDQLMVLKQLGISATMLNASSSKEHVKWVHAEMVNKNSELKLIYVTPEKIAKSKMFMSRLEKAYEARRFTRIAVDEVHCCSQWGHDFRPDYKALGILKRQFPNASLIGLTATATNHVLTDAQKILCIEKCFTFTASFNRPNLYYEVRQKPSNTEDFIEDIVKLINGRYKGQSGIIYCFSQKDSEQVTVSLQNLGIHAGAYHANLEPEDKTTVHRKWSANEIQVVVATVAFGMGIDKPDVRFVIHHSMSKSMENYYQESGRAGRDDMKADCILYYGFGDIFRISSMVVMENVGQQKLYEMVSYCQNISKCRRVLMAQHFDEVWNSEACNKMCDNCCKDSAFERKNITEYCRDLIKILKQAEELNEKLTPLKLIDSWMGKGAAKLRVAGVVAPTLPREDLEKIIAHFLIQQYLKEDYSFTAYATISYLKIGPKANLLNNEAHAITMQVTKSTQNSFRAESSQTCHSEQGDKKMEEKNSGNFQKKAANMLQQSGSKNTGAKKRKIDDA
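50 nM RECQ1T1 preincubated 15 min with compound in Tris pH 8.0 buffer with MgCl2, DTT, Tween-20 and 2.5 ug/ml poly(dI-dC); started with 200 nM TAMRA/BHQ-2 forked duplex and 2 mM ATP. Unwinding read as fluorescence (525/598 nm), two reads 2 h apart.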
WRN helicase inh – WRN helicase (human) inhibition; WRN helicase unwinding, fluorescent forked duplex, kinetic; 0.46% of 360,000 active; Potency, µM (series often up to 114 µM), for inactives: top-dose activity change, negative = inhibition, actives largely listed as inhibitors; note: potency is the fitted concentration of half-maximal effect; nearly all actives have a fitted effect of over 55% in size
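Screening of the MLSMR collection measured strand separation of a quenched forked DNA duplex (100 nM) by 20 nM WRN with 2 mM ATP, all final. Compounds were preincubated with enzyme 15 min at room temperature.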
ADP-Glo counter – interferes with ADP-Glo detection without enzyme present | shares compounds with PI5P4K alpha inh | ADP-Glo detection counter-screen, luciferase luminescence, no enzyme | Potency, µM (highest dose often 76.9 µM), without a hit: top-dose activity change, negative = inhibition, hits mostly inhibitors | 1,100 tested, under 10 active | AID 743285
Active calls of the source: *; i = inactive; u = inconclusive; x = not tested or not shown; [ ] = dose if it differs, or a comment. This is a sample that favours compounds with a hit; in the whole collection about 1.5% have one here. Unless noted, calls come from the whole dose curve; as a rule, active = well fitted curve in the direction sought with a large enough effect; inconclusive = small, poorly fitted or top-dose-only effect, or another doubt; inactive = no such curve, though single readings can be large; an effect the other way counts as inactive or inconclusive. Unless noted, % is set by controls: 0 for no effect and ±100 for the full control effect.

SMILES | FEN1 inh | APE1 inh | BLM inh | PI5P4K alpha inh | RECQ1 inh | WRN helicase inh | ADP-Glo counter
O=S(=O)(c1ccc(Br)cc1)N1CCCc2ccccc21 | -13% | 32% | -5% | 2 | x | -35% | -5%
CS(=O)(=O)N1N=C(c2ccco2)CC1c1ccco1 (configuration not stated) | 6% | 32% | -18% | -64* | x | -21%[11.6 µM] | 5%
O=c1c(/C=N/Nc2ccccc2)c(Sc2nnnn2-c2ccccc2)nc2ccccn12 | -11% | 0% | -2% | x | i | 0% | x
O=C(O)c1cc(=O)c2ccccc2[nH]1 | 0% | 47% | 3% | -16 | -6% | 9% | x
Cc1ccc(-c2csc(Nc3ccc(S(N)(=O)=O)cc3)n2)o1 | -14% | -3% | -12% | -65* | i | -33% | 1%
CC(C)(C)c1csc(NC(=O)c2ccc3nccnc3c2)n1 | -6% | -1% | -3% | -52* | i | -3% | -5%
Cc1ccc(NC(=O)CN2C(=O)N/C(=C\c3cccn3-c3ccc([S+](N)(=O)[O-])cc3)C2=O)cc1 | x | 7% | x | x | x | x | x
COC(=O)c1c[nH]c(=O)c2ccccc12 | 0% | 25% | -1% | -56* | -1% | 8% | -7%
Cc1cccc2cc(CN(Cc3cccnc3)C(=S)NCCCN(C)C)c(=O)[nH]c12 | -10% | 1% | -10% | -53* | -11% | 15% | -3%
CCn1c(=O)[nH]c(=O)c2c(N)c(C(=O)c3cc(F)ccc3F)sc21 | -2% | -5% | -3% | -64* | -2% | -8% | -8%
CCc1nc2ccccc2c(=O)n1NC(=O)c1c(O)c2cccc3c2n(c1=O)CCC3 | -8% | 5% | -3% | 1 | 5% | 0% | x
O=c1cc(O)c2sc(Nc3ccc(F)cc3)nc2[nH]1 | -4% | 3% | -3% | -83* | -2% | -10% | 2%
CCn1nc(C)c2c(-c3ccccc3)cc(=O)n(C(C)C(=O)NCc3ccc(C)cc3)c21 (configuration not stated) | 0% | x | -17% | x | x | x | x
COc1ccc2c(c1)C=C(CN1CCN(Cc3ccccc3C)C(CCO)C1)CO2 (configuration not stated) | -27% | 15% | -6% | -2 | x | 0%[11.6 µM] | 0%
O=C(Cn1cnc2scc(-c3ccccc3)c2c1=O)NCc1ccco1 | 5% | u | -18% | -66* | -10% | -19% | -7%
O=c1cc(-c2ccccc2)oc2cc(O)cc(O)c12 | -7% | -9% | -2% | -23 | -4% | 6% | x
CC(=O)NS(=O)(=O)c1ccc(NC(=O)/C=C/c2ccco2)cc1 | 8% | u | -1% | 1 | 2% | -10% | x
CC(C)Sc1nc(N2CCOCC2)c2c(c1C#N)CC(C)(C)N(C)C2 | 1% | -7% | -1% | -53* | 11% | u | 1%
O=C(Nc1ccc(Cl)cc1)Nc1ccccc1C(=O)O | -4% | -3% | 2% | 3 | 32% | -11% | x
O=C(Cc1cccs1)NCCc1csc(-c2ccccc2)n1 | -3% | -6% | -10% | -60* | -8% | u | 1%
COC(=O)c1[nH]cnc1C(=O)c1ccccc1 | 21% | 0% | 1% | -61* | i | -15% | 2%
CC(=O)Nc1ccc2c(O)cc(S(=O)(=O)O)cc2c1 | u | x | x | -22 | x | -34% | x
Brc1cccc[n+]1C/C=C/C[n+]1ccccc1Br | -2% | x | x | x | x | x | x
Cc1ccc(CC(=O)Nc2ccc3c(c2)N(C)C(=O)c2ccccc2S3)cc1 | u | x | -3% | x | x | x | x
Cc1ccc(CSc2nnc(SCC(=O)N/N=C/C=C/c3ccccc3[N+](=O)[O-])s2)cc1 | -10% | 0% | -3% | -17 | i | -29%[57.1 µM] | x
SMILES | FEN1 inh | APE1 inh | BLM inh | PI5P4K alpha inh | RECQ1 inh | WRN helicase inh | ADP-Glo counter
COC(=O)c1c(NC(C)=O)sc(C(=O)Nc2ccccc2)c1C | 9% | -7% | 0% | u | -5% | 0% | 2%
COc1ccc(OC)c([C@@H]2Nc3ccc(C(=O)O)cc3[C@@H]3C=CC[C@@H]32)c1 | -20% | x | 4% | x | x | x | x
CCN1CCN(Cc2ccc(NC(=O)c3ccc(C)c(NC(=O)c4cc(-c5ccc(Br)cc5)n[nH]4)c3)cc2C(F)(F)F)CC1 | -1% | 4% | -4% | -57* | -2% | 4% | 0%
CN(CC(=O)Nc1c(Cl)cccc1Cl)C(=O)c1cccc(-n2cccc2)c1 | -11% | 4.2µM* | x | -78* | x | 50µM* | 1%
COCCCNC(=O)C1CCN(C(=O)c2ccc(-n3ccc4ccccc43)s2)CC1 | 3% | x | 2% | x | x | x | x
COc1ccc(N2CC(NC(=O)c3cc4ccccc4o3)CC2=O)cc1OC (configuration not stated) | 17% | x | 0% | x | x | x | x
COc1ccccc1/C=N/Nc1cc(C)nc2ccc(C)cc12 | 5% | 38% | -14% | 15 | x | -8% | x
CC(C)(C)n1ncc2c(=O)n(Cc3ccccc3C(F)(F)F)cnc21 | 10% | 0% | x | x | x | x | x
Cc1ccccc1NC(=O)C1Cc2ccccc2CN1C(=O)c1ccco1 (configuration not stated) | -13% | -2% | -3% | u | x | -12% | x
CCN(CC)c1ccc(-c2nc(-c3ccccc3C)no2)cc1[N+](=O)[O-] | -5% | x | -3% | x | x | x | x
COc1ccccc1-c1nc(SCC(=O)c2ccc(Cl)cc2)n[nH]1 | -4% | x | 2% | x | x | x | x
O=C(Cn1cncn1)NCc1ccccc1Br | -6% | 0% | 2% | -62* | -7% | 22% | -2%
CCc1cccc(NC(=O)c2c(N3CCCC3=O)c3cc(C)ccc3n2C)c1 | -6% | x | -7% | x | x | x | x
O=C(CSC1=NCCS1)NCc1ccco1 | 1% | -1% | 1% | -54* | -3% | 3% | 1%
CC1CCCCN1C(=O)Cn1cnc2cc([N+](=O)[O-])ccc2c1=O (configuration not stated) | -6% | 7% | -3% | -69* | i | u | -3%
O=C(COc1ccc([N+](=O)[O-])cc1)Nc1cccnc1 | 4% | -1% | -3% | -54* | i | -13% | -2%
